Hits are enriched below; roughly 7.9% of the tested compounds scored in any of these assays.
HCV inh = HCV inhibition | Potency, µM (doses to about 41.8 µM), for the others: at the highest dose activity change, negative = inhibition, most hits filed as inhibitors | hit rate 3.4% among 340,000 | AID 651820 | Huh7.5.1 HCVcc-Cre infection, luciferase reporter, 44 h; active = well fitted inhibition curve with a large enough effect; inconclusive = small, poorly fitted or top-dose-only effect, or another doubt; inactive = no such curve, though single readings can be large or run the other way; also: potency is read from the fitted curve at half-maximal effect
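HCVcc-Cre virus at an moi near 0.5 was added right after compound to cells cultured 4 h from seeding (1,000 cells/well). Luciferase activity was determined 44 h later, 15 min after substrate addition at RT.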
LASV entry inh = Lassa virus entry inhibition; Lassa virus pseudotype entry inhibition, cell reporter; Potency, µM (titrated, usually from 37.9 µM), for inactives: at the top dose activity change, negative = inhibition, usual class: inhibitors; hit rate 1.2% among 300,000; AID 540256; calls by dose curve; tested in HEK293 cells; also: potency is read from the fitted curve at half-maximal effect; nearly all actives have a fitted effect of over 50% in size
HCMV antiviral = human cytomegalovirus inhibition | activity change, negative = inhibition, % at 57.5 µM | HFF cells, HCMV-luciferase reporter, 72 h; active compounds read low | hit rate 4.5% among 410,000; in the data active = activity change below about -60%; inconclusive = no clear call, values can overlap the other calls; inactive = above about -39%
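Human foreskin fibroblasts infected with luciferase-reporter HCMV at MOI 1 PFU/cell, compounds at two doses. Luciferase measured 72 h post infection; normalized to buffer-only basal and Salinomycin (10uM) controls.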
FMDV antiviral = foot and mouth disease virus antiviral activity. FMDV antiviral cell-based qHTS. Potency, µM (highest dose often 57.9 µM), without a hit: top-dose activity change, negative = inhibition, hits mostly inhibitors. hit rate 1.2% among 410,000; calls by dose curve; tested in HEK293T cells; also: read-out not given here; potency is read from the fitted curve at half-maximal effect; nearly all actives have a fitted effect of over 45% in size
Marburg entry inh = blocks Marburg virus binding to or entry into cells | Potency, µM (series often up to 37.8 µM), without a hit: top-dose activity change, negative = inhibition, actives largely listed as inhibitors | Marburg virus pseudotyped entry inhibition, cell reporter | hit rate 1.8% among 300,000; calls by dose curve; tested in HEK293 cells; also: potency is read from the fitted curve at half-maximal effect
* hit, by the source's call; ? = inconclusive; / = no result shown; [ ] = dose if it differs, or a comment. % is scaled to controls: 0 for no effect and ±100 for the full control effect.

SMILES | HCV inh | LASV entry inh | HCMV antiviral | FMDV antiviral | Marburg entry inh
N#Cc1ccc(C(c2nnnn2C2CCCC2)N2CCC(Cc3ccccc3)CC2)cc1 (stereo unspecified) | -2.1% | -3.9% | -90.5* | -11.1% | -28.1%
CCN1CCN(c2cc(C(C)C)nc3c(-c4ccccc4)c(C)nn23)CC1 | -89.2% | ? | -92.7* | -20.3% | ?
CC(C)NC(=O)c1ccc(-n2c(-c3ccccc3)cc3c2CCCC3)cc1 | / | ? | -67.9* | -13.5% | /
CC(=O)Nc1sc2c(c1C(c1ccc(F)cc1)N1CCOCC1)CCCC2 (stereo unspecified) | 7.9% | -25.2% | -86.2* | ? | 12.6µM*
CCOC(=O)c1cccc(NC(=O)NCCc2c(C)nn(C)c2C)c1 | / | -1.4%[46.1 µM] | -4.8 | -10.2% | /
CCCNC(=O)N1C2=NC(C(=O)OC)=C(C(=O)OC)[C@@H]3Nc4ccccc4[C@]23C[C@H]1C(=O)OC | / | ? | / | / | 3.2%[14.2 µM]
O=C(CCCCn1c(=O)c2ccccc2n(Cc2ccccc2Cl)c1=O)NCCc1ccccc1 | / | 14.0%[46.1 µM] | 4.3 | -9.3% | 2.4%[46.1 µM]
COc1ccc(NC2CCCN(C(=O)CSc3ccccc3)C2)cc1OC (stereo unspecified) | 2.4% | -15.4% | -2.1 | -26.2% | -6.8%
CCN1C(=NCCN2CCOCC2)N[C@@H](c2ccccc2)C(C(=O)OC)=C1C | 24.6% | / | ? | -16.4% | /
Cc1ccc2c(c1)c1n[nH]c(=S)nc1n2CCc1ccccc1 | -6.3% | / | -92.7* | -29.5% | /
CC(=O)OC1C(O)C(C)OC(OC2C(OC(=O)C3CCC4C(C3)OC3(CC(OC(=O)/C=C/c5ccccc5)C(C)CO3)C43CO3)OC(C)C(O)C2OC(C)=O)C1O (stereo unspecified) | ? | ? | -97.8* | ? | ?
CCn1c(O)c(N=NC(=O)CNC(=O)Cc2ccccc2)c2ccccc21 | -15.1% | 10.5%[46.1 µM] | -1.1 | -2.2% | 0.3%[46.1 µM]
O=C(CN1C(=O)c2ccccc2S1(=O)=O)c1ccc(OC(F)F)cc1 | 7.0% | 0.891µM* | / | ? | 1.26µM*
COCCNC(=O)c1ccc(-n2c(-c3ccccc3)cc3c2CCCCC3)cc1 | / | ? | -99.5* | 16.9% | /
CN(C)c1ccc(C(=O)N/N=C/C23CC[C@@H](O)CC2(O)CC[C@@H]2[C@@H]3CCC3(C)C(C4=CC(=O)OC4)CCC23O)cc1 (stereo partly specified) | -29.9% | / | -98.6* | ? | /
CCN(CC)c1ccc(NC(=O)CCN2C(=O)c3ccccc3S2(=O)=O)c(C)c1 | 4.5% | -1.3% | -13.6 | -22.7% | 13.5%[46.1 µM]
CCCc1nc2oc3c(Cl)ncnc3c2c2c1CCCC2 | -20.9% | 3.8% | 10.7 | 14.1µM* | -2.6%[46.1 µM]
Cc1c(N2C(=O)/C(=C3\C(=O)N(CC(=O)O)c4ccccc43)SC2=S)c(=O)n(-c2ccccc2)n1C | 15.2% | / | 45.3 | 25.1µM* | /
O=C(c1ccco1)N1CCc2[nH]nc(-c3ccc(Cl)cc3)c2C1 | 11.2µM* | ? | -19.3 | ? | -28.5%[46.1 µM]
CCOC(=O)c1ccc(NC(=O)CC[C@@H](CC)C(=O)O)cc1 | / | / | / | / | 3.2%
CCCCNc1c(-c2ccc(OC)c(Sc3ccc(OC)cc3)c2)nc2ccccn12 | 10µM* | / | / | -27.4% | /
O=C(Nc1ccc(F)cc1)c1oc2ccccc2c1NC(=O)C1CC1 | -5.6% | / | -60.0* | -27.3% | /
CC(C)(C)S(=O)N1Cc2cc(CO)cc(CCO)c2[C@@H]1CCO (stereo partly specified) | -7.6% | / | 14.1 | -22.4% | /
CCc1cccc(NC(=O)Cn2nc(C)c3sc4ccccc4c3c2=O)c1 | / | -27.8%[46.1 µM] | 13.9 | -12.4% | 1.5%[46.1 µM]
CCCc1nc(NCc2ccccn2)c2nnn(Cc3ccccc3F)c2n1 | ? | 2.1% | -32.7 | 25.1µM* | 3.0%
SMILES | HCV inh | LASV entry inh | HCMV antiviral | FMDV antiviral | Marburg entry inh
CC(C)c1cc(C(=O)N2CCCC(N3CCN(c4ccc(F)cc4)CC3)C2)n(C)n1 (stereo unspecified) | ? | / | -63.9* | ? | /
COc1ccc(S(=O)(=O)NCC2CCCN(C(=O)c3cccnc3)C2)cc1 (stereo unspecified) | 2.1% | ? | -60.1* | 13.0% | ?
CCn1c(C)nc2cc(C(=O)NNC(=O)c3ccc(C)cc3)ccc21 | 13.8% | / | -30.0 | 0.0% | /
CC(C)CNC(=O)C(C)(C)n1cc(NC(=O)COCc2ccccc2)cn1 | / | / | 4.3 | / | /
CC(=O)c1ccc(N2CCN(C(=O)c3ccccc3SCC(=O)NCc3ccco3)CC2)c(F)c1 | 12.6µM* | -4.2% | 5.4 | ? | ?
CCSc1nnc(C(C)NC(=O)c2ccc(OC)cc2)n1C (stereo unspecified) | / | / | / | -5.8% | /

Source: PubChem
